# Screening data (PubChem)
# gsp antag: antagonists of gsp mutant (McCune-Albright syndrome); gsp-mutant cells, cAMP HTRF, 30 min; Potency, µM (doses to about 76.9 µM), without a hit: at the top dose activity change, negative = inhibition, hits mostly inhibitors; hit rate 0.4% among 340,000; AID 624288; calls by dose curve; cell line not stated here;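 also: intracellular cAMP measured with PDE inhibitor Ro 20-1724 present during compound exposure; % is scaled to controls: 0 for no effect and ±100 for the full control effect; nearly all actives have a fitted effect of over 65% in size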
#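 Measurement of cellular cAMP by homogeneous time-resolved fluorescence following a 30 min compound exposure at 37C. The PDE inhibitor […] was present throughout; the assay buffer was DPBS with 0.05% BSA and 0.005% Tween 20.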
# ALOX12 inh: inhibitors of human 12S-lipoxygenase ALOX12 | P18054 | purified 12hLO, xylenol orange hydroperoxide absorbance | Potency, µM (doses to about 108 µM), for the others: at the highest dose activity change, negative = inhibition, usual class: inhibitors | hit rate 1.1% among 580,000 | AID 1671190; also: % is scaled to controls: 0 for no effect and ±100 for the full control effect
# Target sequence (P18054 whole entry, looked up): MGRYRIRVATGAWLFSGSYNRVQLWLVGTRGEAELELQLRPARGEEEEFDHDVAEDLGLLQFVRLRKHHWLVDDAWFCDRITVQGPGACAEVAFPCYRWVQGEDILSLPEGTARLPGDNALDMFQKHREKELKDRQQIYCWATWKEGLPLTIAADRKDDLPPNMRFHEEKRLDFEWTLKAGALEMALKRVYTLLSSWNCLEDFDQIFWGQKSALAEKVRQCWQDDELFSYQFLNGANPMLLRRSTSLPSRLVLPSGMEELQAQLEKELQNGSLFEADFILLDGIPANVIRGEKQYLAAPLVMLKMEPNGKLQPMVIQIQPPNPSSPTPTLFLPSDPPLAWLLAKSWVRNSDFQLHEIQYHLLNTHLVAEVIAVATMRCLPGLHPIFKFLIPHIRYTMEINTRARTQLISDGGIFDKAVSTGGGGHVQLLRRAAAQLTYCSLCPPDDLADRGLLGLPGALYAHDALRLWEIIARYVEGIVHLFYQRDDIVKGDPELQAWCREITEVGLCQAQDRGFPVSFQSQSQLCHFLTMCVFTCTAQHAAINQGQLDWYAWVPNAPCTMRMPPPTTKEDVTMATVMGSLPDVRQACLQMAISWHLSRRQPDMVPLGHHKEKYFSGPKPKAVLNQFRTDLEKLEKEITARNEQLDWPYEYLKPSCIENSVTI
#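 Purified human 12hLO (150 nM final) in 25 mM Hepes, 0.01% Triton X-100, pH 7.0 was preincubated 15 min at room temperature with compound. Then 40 uM arachidonic acid was added, 30 min. Hydroperoxide was read by Fe-XO absorbance ratio 573/405 nm.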
# FUS suppressor: suppressors of FUS proteinopathy in yeast; Potency, µM (highest dose often 76.6 µM), hits mostly activators; hit rate 0.24% among 390,000; S. cerevisiae FUS-expressing, growth rescue, OD600, 24 h;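 also: plate controls were DMSO vehicle for no effect and reference control for full effect; nearly all actives have a fitted effect of over 55% in size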
#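 FUS-expressing yeast, raffinose-pregrown, induced in 2% galactose minimal medium at OD 0.005; compounds in a dilution series, 24hr at 30C. Growth restoration read as absorbance at 600 nm. CP55940 positive control, DMSO negative.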
# gsp agonist: activates gsp, the McCune-Albright syndrome mutation; gsp mutant cells, cAMP HTRF, 30 min; Potency, µM (series often up to 76.9 µM), for the others: at the highest dose activation (cAMP increase), usual class: activators; hit rate 0.13% among 340,000; active = well fitted activation curve with a large enough effect; inconclusive = small, poorly fitted or top-dose-only effect, or another doubt; inactive = no such curve, though single readings can be large or run the other way; cell line not stated here;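 also: phosphodiesterase inhibitor Ro 20-1724 added with compounds to block cAMP breakdown; nearly all actives have a fitted effect of over 60% in size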
#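 Cells stably selected in G418 were plated at 2000/well, grown 16-24 hr, then given compounds in DMSO with the PDE inhibitor […] (300 uM solution added) for 30 min at 37C; cAMP was read by HTRF.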
# Mito fusion act: mitochondrial division inhibition or fusion activation | hit rate 0.23% among 320,000 | S. cerevisiae fusion-defective mutant growth rescue, CellTiterGlo 48 h | AID 485298 | Potency, µM (top dose mostly 46.1 µM), without a hit: top-dose growth rescue (activation), actives largely listed as activators; also: % of control where 0% means no effect; nearly all actives have a fitted effect of over 45% in size
#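 Yeast fusion mutant, YPEG (non-fermentable carbon), compound, 48 h at 37C non-permissive; CellTiterGlo added, 10 min RT, luminescence read. Rescued growth = division inhibition.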
# * = called active by the depositor; i = inactive; ? = inconclusive; . = no result shown; ! = not confirmed by another sample; [ ] = dose if it differs, or a comment. Most compounds without a hit are left out; they make up all but 1.6% or so of the library. Unless noted, calls follow the shape of the dose curve; as a rule, active = well fitted curve in the direction sought with a large enough effect; inconclusive = small, poorly fitted or top-dose-only effect, or another doubt; inactive = no such curve, though single readings can be large; an effect the other way counts as inactive or inconclusive. Potency is read from the fitted curve at half-maximal effect.
SMILES,gsp antag,ALOX12 inh,FUS suppressor,gsp agonist,Mito fusion act
COC(=O)c1c(NC(=O)C2(C)Cc3ccccc3C(=O)O2)sc2c1CCCC2 (configuration not stated),-22.6%,-12.4%,3.98µM*,9.5%,-3.0%
c1ccc(C2(c3ccccc3)CCCN(Cc3cscn3)C2)cc1,.,44.7µM*,.,.,.
Oc1ccc(-c2nc3ccc4ccccc4c3c3c2CCC3)cc1O,-10.8%,2µM*,i,8.5%,15.8µM*
NS(=O)(=O)c1ccc(CCNC(=O)CNCCc2ccccc2)cc1,9.4%,0.631µM*,i,12.5%,-2.4%
COC(=O)[C@]12C[C@H](CC(=O)NCc3ccc(OC)c(OC)c3)C(=O)N(CCC3=CCCCC3)C1=C[C@H](C(C)(C)C)O[C@@H]2C,.,-19.2%,.,.,.
CC(=O)c1c(C)[nH]c(-c2ccccc2)nc1=S,-0.9%,16.5%,i,12.4%[15.4 µM],10.1%
O=C(O)c1ccc(C=C(c2nc3ccccc3s2)c2nc3ccccc3s2)cc1,?,?,i,-22.5%[15.4 µM],29.1%
CC1=C[C@@H](CNCc2ccc(F)cc2)[C@H](C(C)C)C[C@H]1Cc1nnc(-c2cncn2C)o1,.,50.2%[176 µM],.,.,.
COC(=O)CCNC(=O)c1cc(C2CC2)nc2ccccc12,.,24.1%,.,.,.
CC(C)Oc1ccc(OCCn2c(=S)[nH]c3c(N)ncnc32)cc1,-16.8%,44.7µM*,i,-1.6%,4.4%
CN1CCN(c2nc3cc(C(F)(F)F)ccc3n3cccc23)CC1,-10.1%,?,i,.,18.4µM*
N#C/C(=C\c1cc(Cl)cc(Cl)c1O)C(=O)NC1CCCCC1,-17.9%,7.08µM*,i,-7.0%,2.8%
Cc1ccc(CNc2ccc3cc(S(=O)(=O)N4CCCCC4)ccc3n2)cc1,.,-4.1%,i,.,.
CN(C)S(=O)(=O)c1ccc(N2CCCC2)c(C(=O)N2CCN(S(=O)(=O)c3ccc(F)c(F)c3)CC2)c1,-17.2%,9.0%,28.2µM*,21.6%,.
COC(=O)C1=C(O)/C(=C\c2ccc(CNS(=O)(=O)c3ccccc3)o2)N=C1C,-3.3%,?,i,-0.1%,-2.7%
COc1ccc(NC(=S)NCCc2c[nH]c3ccccc23)cc1,3.5%,50.1µM*,i,16.3%,-13.1%
O=S(=O)(c1ccc2nc(Nc3ccc(F)cc3)ccc2c1)N1CCCC1,.,-5.9%,i,.,.
O=C(Cc1cccc2ccccc12)Nc1cc(Cl)ccc1C(=O)O,-21.7%,17.8µM*!,i,1.4%,0.6%
COc1ccc(CCNC(=S)NC(=O)c2cccc([N+](=O)[O-])c2)cc1OC,-11.8%,35.5µM*,.,19.0%,-6.6%
COc1ccc(C(=O)N2CCCC3(C2)NC(=O)N(Cc2cccc(Cl)c2)C3=O)cc1 (configuration not stated),.,0.1%,.,.,.
CN(CCCNC(=O)CSc1cc(=O)n(C)c2cc(Cl)ccc12)Cc1ccccc1,0.3%,?,i,17.8µM*,-9.4%
Fc1cccc(Cc2c(-c3ccco3)nc3c4ccccc4ccn23)c1,.,0.0%,i,.,.
O=C1[C@@H]2[C@@H](CCN2C(=O)NC2CCCCC2)N(Cc2cccs2)C(=O)N1c1cccc(F)c1,.,-12.0%,.,.,.
CCOC(=O)COc1cc(OCC(=O)OCC)c2c3c(c(=O)oc2c1)CCCC3,?,3.1%,i,11.2µM*,-4.1%
FC(F)Sc1ccc(NC(=S)NC2CCCCC2)cc1,-14.1%,?,i,1.4%,1.9%
CCN(CC)S(=O)(=O)c1ccc2[nH]c(=O)cc(C(=O)NCc3ccc(CN(C)C)cc3)c2c1,.,5.5%,.,.,.
Cc1cc(F)ccc1NC(=O)c1cc(-c2ccc[nH]2)n[nH]1,.,17.8µM*,.,.,.
COc1cccc(OC)c1C(=O)Nc1cc(C)c(O)c(-c2nc3cc(C)ccc3o2)c1,.,2.0%,.,.,.
CC1(C)CC2CC(C)(CN2C(=O)CC(c2ccccc2Cl)c2c[nH]c3ccccc23)C1 (configuration not stated),.,7.5%,.,.,.
